A selection: hits, their analogues and other compounds. The true share with any hit is near 3%.
IP6K1 inh – inhibitors of human IP6K1 | actives 0.81% (n = 140,000) | activity change, % (series mostly up to about 58 µM) | IP6K1 kinase, ADP-Glo luminescence, 2 h; active compounds read low; in the data active = activity change below about -25%; also: % is scaled to controls: 0 for no effect and ±100 for the full control effect
Target sequence (Q92551 whole entry, looked up): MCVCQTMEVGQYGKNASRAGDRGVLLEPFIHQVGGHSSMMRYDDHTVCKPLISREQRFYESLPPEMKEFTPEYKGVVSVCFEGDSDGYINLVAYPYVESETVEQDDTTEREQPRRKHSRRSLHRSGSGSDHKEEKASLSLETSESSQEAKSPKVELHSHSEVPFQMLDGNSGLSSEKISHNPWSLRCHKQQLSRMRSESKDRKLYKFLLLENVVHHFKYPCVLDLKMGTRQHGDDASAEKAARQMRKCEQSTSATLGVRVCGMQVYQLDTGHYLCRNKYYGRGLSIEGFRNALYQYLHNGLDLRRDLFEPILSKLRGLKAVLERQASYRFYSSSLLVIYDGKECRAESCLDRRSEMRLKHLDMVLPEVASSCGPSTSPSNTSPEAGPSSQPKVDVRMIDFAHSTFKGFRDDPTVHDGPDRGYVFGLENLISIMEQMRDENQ
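ADP-Glo luminescence measures ADP made by human IP6K1 during a 2 h RT reaction with ATP/IP6 (mix at 1.3 mM/130 uM); top library doses 57.5 and 19.1 uM final.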
SNCA expr inh – inhibitors of alpha-synuclein (SNCA) gene expression. HEK-293 SNCA-luciferase knock-in, luminescence, 24 h. Potency, µM (titrated, usually from 57.2 µM), for inactives: at the highest dose activity change, negative = inhibition, hits mostly inhibitors. actives 0.17% (n = 140,000);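 also: potency is read from the fitted curve at half-maximal effect; plate controls were DMSO cells for no effect and cell-free wells for full effect; nearly all actives have a fitted effect of over 45% in size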
KDM5B inh – inhibitors of human KDM5B histone demethylase. Q9UGL1. KDM5B demethylase, FDH-coupled NADH fluorescence (FDH is formaldehyde dehydrogenase). Potency, µM (top dose mostly 57.7 µM), hits mostly inhibitors. actives 2.6% (n = 220,000); also: potency is read from the fitted curve at half-maximal effect; 0% is about no effect; nearly all actives have a fitted effect of over 70% in size
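Compound dilutions met 200 nM (final) KDM5BΔAP for 10 min at room temperature before substrate addition. The substrate mix held 12.5 µM H3K4me3 with cofactors 25 µM α-ketoglutarate and 50 µM Fe²⁺. NADH signal gain over 30 min defined activity.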
SNCA viab count – counter-screen for SNCA expression inhibitors: cell viability. AID 1671193. HEK-293-SNCA-luc viability, GF-AFC fluorescence, 24 h. actives 0.12% (n = 150,000). Potency, µM (doses to about 57.1 µM), without a hit: at the highest dose activity change, negative = cytotoxicity, most hits filed as cytotoxic;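 also: potency is read from the fitted curve at half-maximal effect; 0% = DMSO-treated cells and -100% = medium-only wells without cells; nearly all actives have a fitted effect of over 30% in size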
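HEK-293-SNCA-luc cells (1500/well) plated 24 h, then exposed 24 h to a dilution series; GF-AFC added 30 min at 37C, fluorescence 405/540 nm; normalised to medium-only and DMSO wells, Hill fit.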
Active calls of the source: *; i = inactive; ? = inconclusive; . = no result given; ! = not confirmed by another sample; [ ] = another dose, or the depositor's remark. Unless noted, calls follow the shape of the dose curve; as a rule, active = well fitted curve in the direction sought with a large enough effect; inconclusive = small, poorly fitted or top-dose-only effect, or another doubt; inactive = no such curve, though single readings can be large; an effect the other way counts as inactive or inconclusive.

SMILES	IP6K1 inh	SNCA expr inh	KDM5B inh	SNCA viab count
Cc1cccc(OCC(=O)NCc2nnc3ccc(-c4ccc(F)cc4)nn23)c1	-1	-10%	35µM*	-7%
COc1cc2ncnc(Nc3cccc(O)c3)c2cc1OC	-9	.	.	-30%
COC1CCN(c2ccc(-c3nc(COc4ccccc4)no3)cn2)CC1	10	138%	28µM*	-7%
O=C(NC1CC1)c1nc(-c2ccc(F)cc2)c2cnccn12	0	-4%[87.6 µM]	35µM*	4%[87.6 µM]
COc1cccc(Cl)c1-c1nccc2c(=O)cc(N(C)C)oc12	-18	?	i	7%[87.6 µM]
Cc1nn(-c2ccc(C(C)(C)C)cc2)c(C)c1[C@@H]1C=C[C@@H](NC(=O)c2ccc(N(C)C)cc2)C1	7	-8%	?	-26%
CCS(=O)(=O)Nc1ccc2[nH]c(O)c(C(=Nc3ccc(CN4CCCCC4)cc3)c3ccccc3)c2c1	.	1.2µM*	.	?
O=C(c1cnn2ncccc12)N1CCOCC1	-7	122%[87.6 µM]	i	-21%[87.6 µM]
O=c1cc(N2CCOCC2)oc2c(-c3cncnc3)nccc12	-12	21%[87.6 µM]	25µM*	5%[87.6 µM]
Cc1nn(-c2ccccc2)c2c1C(C1CC1)N(C1CCN([S+](C)(=O)[O-])C1)C2=O (stereo unspecified)	-7	.	.	.
COc1ccc(-c2cc3c(ccn3C)c(C(=O)NCCC(N)=O)n2)cc1OC	-4	?	35µM*	3%[87.6 µM]
O=C(NCC(F)F)c1cc(Br)cn2ccnc12	6	50%[87.6 µM]	40µM*	?
c1ccc(CN2CCC[C@H]2c2nc(-c3ccnc(N4CCOCC4)c3)no2)cc1	4	33%[87.6 µM]	35µM*	-18%[87.6 µM]
Cc1ccncc1-c1c(C)nn2c1N(Cc1cccc(OC(F)(F)F)c1)CCC2	23	?	35µM*	?
CC1CCCC(C)N1C(=O)c1ccc2nc(-c3ccncc3)oc2c1 (stereo unspecified)	8	27%[87.6 µM]	.	-4%[87.6 µM]
O=C(Nc1ccc(C2(C(=O)N3CCN(c4ccccn4)CC3)CCCCC2)cc1)C1CC1	-10	3%	28µM*	3%
Cc1ccccc1-c1nc(N2CCOCC2)cc2c1CN(CC1CC1)C2=O	17	-5%[87.6 µM]	35µM*	-13%[87.6 µM]
CC(C)c1nc2nccc(-c3ccco3)n2n1	-1	6%	?	-2%
CCCCCNC(=O)Cc1csc2nc(C)c(-c3cc(C)n(-c4ccccc4F)n3)c(=O)n12	15	-5%	?	-10%
COC(=O)COc1cccn2c(=O)c(-c3cc(C)n(-c4ccc(Cl)c(Cl)c4)n3)c(C)nc12	3	7%	28µM*	6%
C[S+](=O)([O-])c1ccc(-c2cnc3[nH]cc(CC(=O)N4CCOCC4)c3c2)cc1	-13	9%[87.6 µM]	?	-7%[87.6 µM]
Cn1ncc2c(C(=O)Nc3ccc(Cl)cc3)cc(-c3cccc(F)c3)nc21	2	.	.	.
COc1ccc(-c2ccc3nnc(CNC(=O)c4ccoc4)n3n2)cc1	-8	35%	32µM*	9%
Cc1ccc(-c2ccc3nnc(CNC(=O)COc4ccc(F)cc4)n3n2)cc1C	-12	8%	?	-10%
COc1cc(-c2cccs2)cc2c1OCCN(C(=O)c1ccncc1C)C2	4	-1%	i	-7%
SMILES	IP6K1 inh	SNCA expr inh	KDM5B inh	SNCA viab count
Cc1nnc(-c2cc(-c3cccc(O)c3)ccn2)n1-c1ccccc1	-3	12%[87.6 µM]	i	-15%[87.6 µM]
CC(C)(Oc1nn(CC2CCOCC2)c2ccccc12)C(=O)NC1CCOCC1	-2	-1%[87.6 µM]	35µM*	-5%[87.6 µM]
O=C(c1ccc(F)cc1)N1CCN(c2nccc(Nc3ccccc3Cl)n2)CC1	22	?	.	-9%
O=C(NC1CCN(C(=O)c2ccc(-c3cccs3)cc2)CC1)c1ccccc1F	-3	19%	.	-1%[12.5 µM]
CCN(CC)CCNC(=O)c1ccc2nc(-c3ccccc3)c(-c3ccc(CN4CCC(n5c(=O)[nH]c6ccccc65)CC4)cc3)nc2c1	-1	?	.	15µM*!
COc1ccccc1C(=O)NCc1nnc2ccc(-c3ccc(C)cc3)nn12	-2	-9%	13µM*	?
O=C(NCC1Cn2cccc2CN1Cc1ccccc1)c1ccsc1 (stereo unspecified)	-2	7%	25µM*	-5%
COCCNC(=O)c1ccc2c(c1)N(C)C(CC(=O)N1CCCCC1)CO2 (stereo unspecified)	3	-3%	?	8%

Bioassay records from PubChem.
